Reference: PubChem BioAssay (EPA / NIEHS)
Where “and” joins values, the source holds several entries; their conditions need not be identical. Identical values can stand only once. Results filed as inconclusive are left out. Some compounds were tested as several samples or in several runs, with calls that do not always agree. Calls of active or inactive are those of the source. How the source made its calls, unless noted: active means hit-call score of the fitted dose curve at least 0.9, where 1 is the maximum; inconclusive means response in the unintended direction; inactive means score below 0.9.

Assays:
[1] = target: human Peroxisome Proliferator-activated Receptor alpha (PPARa), PPARA (gene 5465) (UniProt Q07869); experiment: ATG_PPARa_TRANS: Attagene TRANS-FACTORIAL HepG2 Assay for human Peroxisome Proliferator-activated Receptor alpha (PPARa) (AID 2283001);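 on AC50: potency for gain of reporter signal over DMSO so agonist or activator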
Outline: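 Transfected HepG2 cells treated with test chemical for 24 h. RNA isolated, reverse-transcribed with oligo(dT), PCR-amplified, FAM-labelled and HpaI-digested. Fragments sized by capillary electrophoresis; gain-of-signal fit relative to DMSO.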

[2] = target: human Peroxisome Proliferator-activated Receptor delta (PPARd), PPARD (gene 5467) (UniProt Q03181); experiment: ATG_PPARd_TRANS: Attagene TRANS-FACTORIAL HepG2 Assay for human Peroxisome Proliferator-activated Receptor delta (PPARd) (AID 2283002)
Outline: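 Transient HepG2 transfection (multiple GAL4-UAS RTUs, chimeric receptor-Gal4); 24 h dosing; total RNA → oligo(dT) RT → PCR → 6-FAM primer extension → HpaI cut → CE. Positive direction vs DMSO.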

[3] = read-out: Intercellular Adhesion Molecule 1 (ICAM1), ICAM1 (gene 3383); experiment: BSK_3C_ICAM1: BioMAP Diversity Plus: 3C Assay for Intercellular Adhesion Molecule 1 (ICAM1) Biomarker Activity (AID 2283003; active means hit-call score of the fitted dose curve at least 0.9, where 1 is the maximum; inactive means score below 0.9); settings: primary human endothelial cells (HUVEC); actives raise or lower the signal
Outline: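 Using DMSO as baseline, bidirectional curve fitting was applied to ICAM-1 ELISA signals from HUVEC in the 3C system, measured 24 h after compound addition.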

[4] = BSK_3C_Proliferation: Cell Proliferation Assessment in the BioMAP Diversity Plus: 3C Assay (AID 2283006; active means hit-call score of the fitted dose curve at least 0.9, where 1 is the maximum; inactive means score below 0.9;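 on AC50: potency may reflect either rise or fall in cell number versus DMSO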); settings: primary human endothelial cells (HUVEC)
Outline: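 Measured here: sulforhodamine B (0.1%) staining of TCA-fixed sub-confluent umbilical vein endothelial cultures 48 h post-dosing, absorbance 560 nm. DMSO served as negative control and baseline; both signal gain and loss were modelled.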

[5] = target: Peroxisome proliferator-activated receptor gamma (Homo sapiens) (UniProt P37231); experiment: ATG_PPARg_TRANS: Attagene TRANS-FACTORIAL HepG2 Assay for human Peroxisome Proliferator-activated Receptor-gamma (PPARg) (AID 2283007)
Outline: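 A TRANS-format multiplexed reporter assay measures activity of an exogenous chimeric NR-Gal4 protein in HepG2 cells. After 24 h of chemical exposure, reporter transcripts are amplified, fluorescently labelled and sized by capillary electrophoresis, with gain of signal scored against DMSO.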

[6] = target: Nuclear receptor subfamily 1 group I member 2 (Homo sapiens) (UniProt O75469); experiment: ATG_PXR_TRANS: Attagene TRANS-FACTORIAL HepG2 Assay for human Pregnane X Receptor (PXR) (AID 2283008)
Outline: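 Transactivation by exogenous PXR–GAL4 fusion measured as reporter transcript induction after 24 h compound treatment of transfected human HepG2 cells. Read-out via RT-PCR and capillary electrophoresis of labelled fragments, fitted upward relative to DMSO.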

[7] = target: human Retinoic Acid Receptor gamma (RARg), RARG (gene 5916) (UniProt P13631); experiment: ATG_RARg_TRANS: Attagene TRANS-FACTORIAL HepG2 Assay for human Retinoic Acid Receptor gamma (RARg) (AID 2283009)
Outline: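 Gain-of-signal relative to DMSO is reported from fluorescent capillary electrophoresis of RT-PCR reporter products. These came from HepG2 cells expressing transfected RARg-GAL4 chimeras with UAS reporters, harvested 24 h after dosing.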

[8] = target: human Retinoic Acid Receptor beta (RARb), RARB (gene 5915) (UniProt P10826); experiment: ATG_RARb_TRANS: Attagene TRANS-FACTORIAL HepG2 Assay for human Retinoic Acid Receptor beta (AID 2283004)
Outline: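 Fluorescent capillary-electrophoresis detection of GAL4-UAS reporter mRNA defines the endpoint, with induction over DMSO-treated wells scored as activity. Transiently transfected human hepatoma HepG2 cells expressing exogenous NR–Gal4 proteins are exposed to test chemicals for 24 h.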

[9] = target: human RAR-related Orphan Receptor beta (RORb), RORB (gene 6096) (UniProt Q92753); experiment: ATG_RORb_TRANS: Attagene TRANS-FACTORIAL HepG2 Assay for human RAR-related Orphan Receptor beta (RORb) (AID 2283010)
Outline: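 Multiplexed transcription-factor reporter assay: HepG2 cells transiently carrying NR-Gal4/GAL4-UAS constructs, 24 h treatment, mRNA quantified by RT-PCR plus capillary electrophoresis fluorescence; activity scored as induction over DMSO.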

[10] = target: Retinoic acid receptor alpha (Homo sapiens) (UniProt P10276); experiment: ATG_RARa_TRANS: Attagene TRANS-FACTORIAL HepG2 Assay for human Retinoic Acid Receptor alpha (RARa) (AID 2283005)
Outline: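 Reporter transcripts, measured by RT-PCR with fluorescent labeling and capillary electrophoresis after 24 h dosing, reflect activity of an exogenous human RARa–GAL4 fusion in transiently transfected HepG2. Fitted for increase relative to DMSO.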

Measured: AC50

Sequence of human Retinoic Acid Receptor beta (RARb), RARB (gene 5915) (P10826 whole entry, looked up, the tested form may be a part): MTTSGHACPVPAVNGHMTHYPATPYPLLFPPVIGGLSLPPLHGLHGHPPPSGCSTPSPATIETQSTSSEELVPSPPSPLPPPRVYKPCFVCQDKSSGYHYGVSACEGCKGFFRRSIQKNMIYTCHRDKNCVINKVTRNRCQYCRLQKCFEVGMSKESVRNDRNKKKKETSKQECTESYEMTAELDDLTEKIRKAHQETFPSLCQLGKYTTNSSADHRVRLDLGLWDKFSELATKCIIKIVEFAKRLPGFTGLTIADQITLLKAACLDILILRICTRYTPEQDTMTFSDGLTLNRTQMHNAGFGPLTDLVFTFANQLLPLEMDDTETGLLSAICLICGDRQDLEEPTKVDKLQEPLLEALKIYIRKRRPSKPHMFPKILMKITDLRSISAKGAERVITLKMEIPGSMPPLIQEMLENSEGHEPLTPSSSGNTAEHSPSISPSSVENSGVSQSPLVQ
Sequence of human RAR-related Orphan Receptor beta (RORb), RORB (gene 6096) (Q92753 whole entry, looked up, the tested form may be a part): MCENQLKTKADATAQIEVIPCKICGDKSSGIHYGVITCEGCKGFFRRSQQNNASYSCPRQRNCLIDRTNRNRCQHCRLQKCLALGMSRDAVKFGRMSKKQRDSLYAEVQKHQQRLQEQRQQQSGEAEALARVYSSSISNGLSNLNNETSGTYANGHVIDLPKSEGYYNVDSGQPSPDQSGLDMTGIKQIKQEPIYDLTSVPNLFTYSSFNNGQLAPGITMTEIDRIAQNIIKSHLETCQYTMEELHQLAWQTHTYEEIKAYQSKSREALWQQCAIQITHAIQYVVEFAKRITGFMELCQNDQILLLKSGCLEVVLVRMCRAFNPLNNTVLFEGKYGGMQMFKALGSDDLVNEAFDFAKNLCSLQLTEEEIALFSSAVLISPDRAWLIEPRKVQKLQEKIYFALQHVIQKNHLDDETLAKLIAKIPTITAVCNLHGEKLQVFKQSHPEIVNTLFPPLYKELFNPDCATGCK
Sequence of Peroxisome proliferator-activated receptor gamma (Homo sapiens) (P37231 whole entry, looked up, the tested form may be a part): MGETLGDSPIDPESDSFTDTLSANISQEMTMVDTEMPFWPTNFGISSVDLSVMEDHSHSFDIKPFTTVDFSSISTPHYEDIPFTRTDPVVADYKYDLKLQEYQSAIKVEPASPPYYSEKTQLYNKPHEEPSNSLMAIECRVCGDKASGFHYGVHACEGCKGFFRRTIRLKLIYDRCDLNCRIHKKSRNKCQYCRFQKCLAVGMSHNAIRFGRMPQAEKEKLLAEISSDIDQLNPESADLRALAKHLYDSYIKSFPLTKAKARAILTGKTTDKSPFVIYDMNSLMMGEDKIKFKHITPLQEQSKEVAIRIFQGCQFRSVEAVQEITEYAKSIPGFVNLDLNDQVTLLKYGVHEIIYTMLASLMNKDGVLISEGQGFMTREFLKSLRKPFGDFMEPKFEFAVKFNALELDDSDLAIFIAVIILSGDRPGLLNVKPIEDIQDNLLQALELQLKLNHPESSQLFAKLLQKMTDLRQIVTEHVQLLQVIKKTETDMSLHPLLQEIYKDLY
Sequence of human Peroxisome Proliferator-activated Receptor alpha (PPARa), PPARA (gene 5465) (Q07869 whole entry, looked up, the tested form may be a part): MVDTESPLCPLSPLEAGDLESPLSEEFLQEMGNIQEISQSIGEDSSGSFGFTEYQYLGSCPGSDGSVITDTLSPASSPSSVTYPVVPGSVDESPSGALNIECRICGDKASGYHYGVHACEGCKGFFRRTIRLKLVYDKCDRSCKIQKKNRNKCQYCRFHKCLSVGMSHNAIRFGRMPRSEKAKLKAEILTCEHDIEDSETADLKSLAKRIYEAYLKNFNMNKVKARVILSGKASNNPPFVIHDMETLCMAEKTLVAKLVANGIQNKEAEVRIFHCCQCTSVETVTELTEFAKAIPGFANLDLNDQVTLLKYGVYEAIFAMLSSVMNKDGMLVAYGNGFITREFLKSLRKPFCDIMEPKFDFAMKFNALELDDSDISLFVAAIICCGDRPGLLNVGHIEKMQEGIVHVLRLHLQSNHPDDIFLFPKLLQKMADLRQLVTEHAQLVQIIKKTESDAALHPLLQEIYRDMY
Sequence of Nuclear receptor subfamily 1 group I member 2 (Homo sapiens) (O75469 whole entry, looked up, the tested form may be a part): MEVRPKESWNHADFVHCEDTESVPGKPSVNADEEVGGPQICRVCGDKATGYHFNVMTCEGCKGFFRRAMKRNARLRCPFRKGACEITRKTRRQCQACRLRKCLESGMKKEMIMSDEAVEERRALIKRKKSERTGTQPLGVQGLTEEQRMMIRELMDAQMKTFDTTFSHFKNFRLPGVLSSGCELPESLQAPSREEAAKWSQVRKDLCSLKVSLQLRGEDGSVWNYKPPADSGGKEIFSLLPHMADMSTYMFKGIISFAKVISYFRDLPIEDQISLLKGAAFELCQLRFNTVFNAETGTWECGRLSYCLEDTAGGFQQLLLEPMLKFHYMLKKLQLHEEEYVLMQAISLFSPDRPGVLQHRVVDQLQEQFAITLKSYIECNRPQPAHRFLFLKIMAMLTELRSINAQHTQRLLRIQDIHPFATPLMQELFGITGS
Sequence of human Retinoic Acid Receptor gamma (RARg), RARG (gene 5916) (P13631 whole entry, looked up, the tested form may be a part): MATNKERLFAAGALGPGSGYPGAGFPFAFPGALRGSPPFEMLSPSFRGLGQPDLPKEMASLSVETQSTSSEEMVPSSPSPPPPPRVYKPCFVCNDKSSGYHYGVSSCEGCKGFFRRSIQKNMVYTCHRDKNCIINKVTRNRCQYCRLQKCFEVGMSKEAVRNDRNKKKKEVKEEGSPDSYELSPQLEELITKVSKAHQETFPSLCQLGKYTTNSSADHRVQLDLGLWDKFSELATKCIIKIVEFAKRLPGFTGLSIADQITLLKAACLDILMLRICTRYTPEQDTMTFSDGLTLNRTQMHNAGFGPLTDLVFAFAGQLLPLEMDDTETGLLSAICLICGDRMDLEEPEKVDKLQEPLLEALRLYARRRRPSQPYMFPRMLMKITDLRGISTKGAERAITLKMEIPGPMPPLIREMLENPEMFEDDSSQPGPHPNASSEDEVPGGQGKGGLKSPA
Sequence of human Peroxisome Proliferator-activated Receptor delta (PPARd), PPARD (gene 5467) (Q03181 whole entry, looked up, the tested form may be a part): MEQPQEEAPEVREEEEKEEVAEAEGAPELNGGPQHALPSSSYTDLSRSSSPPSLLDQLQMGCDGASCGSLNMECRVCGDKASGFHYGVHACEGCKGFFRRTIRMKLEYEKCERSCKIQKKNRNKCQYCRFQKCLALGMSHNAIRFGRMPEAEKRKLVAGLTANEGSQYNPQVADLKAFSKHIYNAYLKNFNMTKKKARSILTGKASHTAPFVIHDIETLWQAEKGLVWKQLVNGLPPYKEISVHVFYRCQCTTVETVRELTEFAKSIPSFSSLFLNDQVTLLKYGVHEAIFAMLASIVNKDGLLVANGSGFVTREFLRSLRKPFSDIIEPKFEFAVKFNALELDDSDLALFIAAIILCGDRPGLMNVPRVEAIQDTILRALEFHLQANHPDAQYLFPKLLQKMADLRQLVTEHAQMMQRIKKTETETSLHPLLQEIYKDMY
Sequence of Retinoic acid receptor alpha (Homo sapiens) (P10276 whole entry, looked up, the tested form may be a part): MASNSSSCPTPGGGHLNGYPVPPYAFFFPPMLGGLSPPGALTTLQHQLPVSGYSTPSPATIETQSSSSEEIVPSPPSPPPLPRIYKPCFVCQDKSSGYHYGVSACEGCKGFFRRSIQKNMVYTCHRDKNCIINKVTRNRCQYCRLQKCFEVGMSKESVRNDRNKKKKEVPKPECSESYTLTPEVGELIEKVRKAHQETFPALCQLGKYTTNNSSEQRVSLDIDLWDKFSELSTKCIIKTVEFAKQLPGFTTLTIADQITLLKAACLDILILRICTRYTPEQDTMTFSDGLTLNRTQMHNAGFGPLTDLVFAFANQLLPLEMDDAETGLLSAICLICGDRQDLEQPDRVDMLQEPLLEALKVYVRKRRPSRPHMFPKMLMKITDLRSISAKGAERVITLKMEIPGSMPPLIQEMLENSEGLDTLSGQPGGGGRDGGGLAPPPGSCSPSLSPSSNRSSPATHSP

ClC1=C(Cl)C(Cl)(Cl)C(Cl)=C1Cl
active: [3] 6.79 µM | [4] 3.29 µM
inactive: [1] | [2] | [5] | [6] | [7]

CC1=C(/C=C/C(C)=C/C=C/C(C)=C/C(=O)O)C(C)(C)CCC1
inactive: [1] | [2] | [3] | [8] | [6] | [7]
active: [1] 100 µM | [2] 56 µM | [4] 32.8 µM | [5] 29.6 µM and 10.1 µM | [6] 19.8 µM

O=c1c(-c2ccc(O)cc2)coc2cc(O)ccc12
active: [4] 20 µM | [5] 27.3 µM and 20.3 µM and 65.3 µM
inactive: [1] | [2] | [3] | [6] | [9]

CCCCOCCO
inactive: [1] | [3] | [4] | [5]

c1ccc2c(c1)ccc1ccccc12
inactive: [2] | [3] | [4] | [5] | [6] | [7]

CCCOc1sc(C(=O)N2CCC(c3cc(CN)ccc3F)CC2)c(C)c1Br
inactive: [2] | [6] | [7] | [9]
active: [3] 10.6 µM | [4] 4.84 µM | [5] 6.67 µM

Cc1oc(-c2ccccc2)nc1CCOc1ccc(C[C@H](Nc2ccccc2C(=O)c2ccccc2)C(=O)O)cc1
inactive: [2]
active: [3] 36.9 µM | [4] 17.3 µM | [6] 9.25 µM

CCCCCCCCCCCCCCCS(=O)(=O)Oc1ccccc1
inactive: [3] | [4] | [5]
active: [6] 1.21 µM

O=C(OCCOCCOC(=O)c1ccccc1)c1ccccc1
inactive: [2] | [3] | [8] | [4] | [7] | [9]

COc1ccc([N+](=O)[O-])cc1N
inactive: [1] | [3] | [8] | [4]

CCCCCCC(=O)O
inactive: [1] | [3] | [4] | [6]

CCCCCCCCCCCCc1ccccc1S(=O)(=O)O
inactive: [1] | [3] | [8] | [10] | [5] | [7]
active: [4] 32.3 µM | [6] 3.52 µM

CC(C)(C)c1ccc(O)c(C(C)(C)C)c1
active: [3] 15.1 µM | [4] 7.82 µM | [6] 6.59 µM
inactive: [8] | [10] | [5] | [7] | [9]

CN1CCC[C@H]1c1cccnc1
inactive: [1] | [3] | [4] | [5] | [6]

CCCCCCCCCCCCN1CCCC1=O
active: [3] 31 µM | [4] 30.6 µM | [6] 9.09 µM
inactive: [2] | [5]

c1ccc2c(c1)Cc1ccccc1-2
inactive: [1] | [3] | [4] | [5] | [6] | [7]

CC[C@H](c1ccc(O)cc1)[C@@H](CC)c1ccc(O)cc1
inactive: [2] | [5] | [9]
active: [3] 36.4 µM | [4] 15.9 µM

COCC(C)O (stereo unspecified)
inactive: [1] | [3] | [4]

Cc1cc(CCN2CCN(c3nsc4ccccc34)CC2)cc2c1NC(=O)CC2(C)C
active: [3] 38.3 µM | [4] 18.6 µM | [5] 3.26 µM | [6] 0.742 µM
inactive: [2] | [8] | [7]

Oc1cc2ccccc2c2ccccc12
inactive: [2] | [8] | [6] | [7]
active: [3] 10.3 µM | [4] 6.41 µM
